Only a selection was taken, and the strongest signals are over-represented in it overall.
Experiments:
Test in all cases: glycan array binding signal (z-score within array); higher = stronger binding
Settings in all cases: glycan notation: IUPAC condensed, linker removed
Fuc(a1-2)Gal = molecular target: Fuc(a1-2)Gal
In short: (§1)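 Glycan array data were curated from 3228 arrays in the Consortium for Functional Glycomics database and kept only where the protein sequence was available. Glycan names were converted to IUPAC-condensed notation, and columns mapping to the same glycan were averaged. The binding signal is a within-array Z-score, averaged across arrays of the same protein sequence at different concentrations or buffers and across linkers. Negative Z-scores can be read as non-binding.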

[1] = molecular target: Fuc(a1-2)Gal(b1-3)GlcNAc(b1-2)Man(a1-3)[Fuc(a1-2)Gal(b1-3)GlcNAc(b1-2)Man(a1-6)]Man(b1-4)GlcNAc(b1-4)GlcNAc
In short: as §1

[2] = molecular target: Fuc(a1-2)Gal(b1-3)[Fuc(a1-4)]GlcNAc(b1-3)[Gal(b1-4)GlcNAc(b1-6)]Gal(b1-4)Glc
In short: as §1

[3] = molecular target: Fuc(a1-2)Gal(b1-4)GlcNAc(b1-3)Gal(b1-4)GlcNAc(b1-2)Man(a1-3)[Fuc(a1-2)Gal(b1-4)GlcNAc(b1-3)Gal(b1-4)GlcNAc(b1-2)Man(a1-6)]Man(b1-4)GlcNAc(b1-4)GlcNAc
In short: as §1

Fuc(a1-2)Gal6S(b1-4)Glc = molecular target: Fuc(a1-2)Gal6S(b1-4)Glc
In short: as §1

[4] = molecular target: Fuc(a1-2)[GalNAc(a1-3)]Gal(b1-4)GlcNAc(b1-3)Gal(b1-4)GlcNAc(b1-3)Gal(b1-4)GlcNAc
In short: as §1

[5] = molecular target: Fuc(a1-3)[Gal(b1-4)]GlcNAc
In short: as §1

[6] = molecular target: Fuc(a1-3)[Gal(b1-4)]GlcNAc(b1-2)Man(a1-3)[Fuc(a1-3)[Gal(b1-4)]GlcNAc(b1-2)Man(a1-6)]Man(b1-4)GlcNAc(b1-4)[Fuc(a1-6)]GlcNAc
In short: as §1

Fuc(a1-4)GlcNAc = molecular target: Fuc(a1-4)GlcNAc
In short: as §1

[7] = molecular target: Gal(a1-3)Gal(b1-4)GlcNAc(b1-2)Man
In short: as §1

[8] = molecular target: Gal(a1-3)Gal(b1-4)[Fuc(a1-3)]GlcNAc(b1-2)Man(a1-3)[Gal(a1-3)Gal(b1-4)[Fuc(a1-3)]GlcNAc(b1-2)Man(a1-6)]Man(b1-4)GlcNAc(b1-4)GlcNAc
In short: as §1

[9] = molecular target: Gal(b1-3)GlcNAc(b1-3)Gal(b1-4)GlcNAc(b1-3)Gal(b1-4)GlcNAc(b1-2)[Gal(b1-3)GlcNAc(b1-3)Gal(b1-4)GlcNAc(b1-3)Gal(b1-4)GlcNAc(b1-6)]Man(a1-6)[Gal(b1-3)GlcNAc(b1-3)Gal(b1-4)GlcNAc(b1-3)Gal(b1-4)GlcNAc(b1-2)Man(a1-3)]Man(b1-4)GlcNAc(b1-4)[Fuc(a1-6)]GlcNAc
In short: as §1

[10] = molecular target: Gal(b1-4)GlcNAc(b1-3)Gal(b1-4)GlcNAc(b1-2)Man(a1-3)[Gal(b1-4)GlcNAc(b1-3)Gal(b1-4)GlcNAc(b1-2)Man(a1-6)]Man(b1-4)GlcNAc(b1-4)GlcNAc
In short: as §1

[11] = molecular target: Gal(b1-4)GlcNAc(b1-3)Gal(b1-4)GlcNAc(b1-3)Gal(b1-4)GlcNAc(b1-2)Man(a1-3)[Gal(b1-4)GlcNAc(b1-3)Gal(b1-4)GlcNAc(b1-3)Gal(b1-4)GlcNAc(b1-2)Man(a1-6)]Man(b1-4)GlcNAc(b1-4)GlcNAc
In short: as §1

[12] = molecular target: Gal(b1-4)GlcNAc(b1-3)Gal(b1-4)GlcNAc(b1-3)Gal(b1-4)GlcNAc(b1-3)Gal(b1-4)GlcNAc(b1-3)Gal(b1-4)GlcNAc(b1-2)Man(a1-3)[Gal(b1-4)GlcNAc(b1-3)Gal(b1-4)GlcNAc(b1-3)Gal(b1-4)GlcNAc(b1-3)Gal(b1-4)GlcNAc(b1-3)Gal(b1-4)GlcNAc(b1-2)Man(a1-6)]Man(b1-4)GlcNAc(b1-4)GlcNAc
In short: as §1

[13] = molecular target: Gal(b1-4)GlcNAc(b1-3)Gal(b1-4)GlcNAc(b1-3)Gal(b1-4)GlcNAc(b1-3)Gal(b1-4)GlcNAc(b1-3)Gal(b1-4)GlcNAc(b1-2)Man(a1-3)[Gal(b1-4)GlcNAc(b1-3)Gal(b1-4)GlcNAc(b1-3)Gal(b1-4)GlcNAc(b1-3)Gal(b1-4)GlcNAc(b1-3)Gal(b1-4)GlcNAc(b1-2)Man(a1-6)]Man(b1-4)GlcNAc(b1-4)[Fuc(a1-6)]GlcNAc
In short: as §1

[14] = molecular target: Gal(b1-4)GlcNAc(b1-3)Gal(b1-4)GlcNAc(b1-3)Gal(b1-4)GlcNAc(b1-3)Gal(b1-4)GlcNAc(b1-3)Gal(b1-4)GlcNAc(b1-2)[Gal(b1-4)GlcNAc(b1-3)Gal(b1-4)GlcNAc(b1-3)Gal(b1-4)GlcNAc(b1-3)Gal(b1-4)GlcNAc(b1-3)Gal(b1-4)GlcNAc(b1-6)]Man(a1-6)[Gal(b1-4)GlcNAc(b1-3)Gal(b1-4)GlcNAc(b1-3)Gal(b1-4)GlcNAc(b1-3)Gal(b1-4)GlcNAc(b1-3)Gal(b1-4)GlcNAc(b1-2)Man(a1-3)]Man(b1-4)GlcNAc(b1-4)[Fuc(a1-6)]GlcNAc
In short: as §1

[15] = molecular target: Gal(b1-4)GlcNAc(b1-3)Gal(b1-4)GlcNAc(b1-3)Gal(b1-4)GlcNAc(b1-3)Gal(b1-4)GlcNAc(b1-3)Gal(b1-4)GlcNAc(b1-3)Gal(b1-4)GlcNAc(b1-2)Man(a1-3)[Gal(b1-4)GlcNAc(b1-3)Gal(b1-4)GlcNAc(b1-3)Gal(b1-4)GlcNAc(b1-3)Gal(b1-4)GlcNAc(b1-3)Gal(b1-4)GlcNAc(b1-3)Gal(b1-4)GlcNAc(b1-2)Man(a1-6)]Man(b1-4)GlcNAc(b1-4)GlcNAc
In short: as §1

[16] = molecular target: Gal(b1-4)GlcNAc(b1-6)GalNAc
In short: as §1

Gal3S(b1-4)Glc = molecular target: Gal3S(b1-4)Glc
In short: as §1

Gal3S(b1-4)Glc6S = molecular target: Gal3S(b1-4)Glc6S
In short: as §1

[17] = molecular target: Gal3S(b1-4)[Fuc(a1-3)]Glc6S
In short: as §1

Gal6S(b1-4)GlcNAc6S = molecular target: Gal6S(b1-4)GlcNAc6S
In short: as §1

[18] = molecular target: GalNAc3S(b1-4)[Fuc(a1-3)]GlcNAc
In short: as §1

[19] = molecular target: GlcNAc(a1-4)Gal(b1-3)GlcNAc
In short: as §1

B1: SP15308C-bot-338-23-338 (Bacteroides ovatus) (protein)
chain: DEWTDEQFKQLISFKTQPGGWGVTDVHVRYANSAKYTYNLPVLVSGSTDNTDDRLVSFSLRDDTLDILNFEKFGNRPELYFRELPQKYYSFPKELTIPAGQSHALLPIEFSLDGLDDSQKWALPLKVCEDANGTYAVNPRKYYRTAVLRPILFNEFSGRFSGSSLLGTMAGESDIKFSSTEIKLNVVTDSIVFFYAGQRTEDYEDRINYKVFLQFTGDKVDSKKDLYKMKIWAENEKLKFNSYSTPTYKVSSEMDATKTYLKHTYIVISDIDFDFVDYTSVPNYEIEYNMKGGLSVSRDLDTRKPDEDQGSDSKWW
Fuc(a1-2)Gal
  glycan array binding signal (z-score): -0.164
[1]
  glycan array binding signal (z-score): 2.27
[2]
  glycan array binding signal (z-score): -0.476
[3]
  glycan array binding signal (z-score): 0.228
Fuc(a1-2)Gal6S(b1-4)Glc
  glycan array binding signal (z-score): 0.374
[4]
  glycan array binding signal (z-score): -0.548
[5]
  glycan array binding signal (z-score): -0.26
[6]
  glycan array binding signal (z-score): 2.11
Fuc(a1-4)GlcNAc
  glycan array binding signal (z-score): 2.58
[7]
  glycan array binding signal (z-score): -0.133
[8]
  glycan array binding signal (z-score): 1.61
[9]
  glycan array binding signal (z-score): 3.59
[10]
  glycan array binding signal (z-score): 1.12
[11]
  glycan array binding signal (z-score): 4.37
[12]
  glycan array binding signal (z-score): 2.06
[13]
  glycan array binding signal (z-score): 2.46
[14]
  glycan array binding signal (z-score): 6.22
[15]
  glycan array binding signal (z-score): 0.957
[16]
  glycan array binding signal (z-score): -0.147
Gal3S(b1-4)Glc
  glycan array binding signal (z-score): -0.591
Gal3S(b1-4)Glc6S
  glycan array binding signal (z-score): -0.188
[17]
  glycan array binding signal (z-score): 0.68
Gal6S(b1-4)GlcNAc6S
  glycan array binding signal (z-score): -0.622
[18]
  glycan array binding signal (z-score): -0.053
[19]
  glycan array binding signal (z-score): 0.674
